PubChem BioAssay
Activity calls are given as the source filed them.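 Rule for the calls, unless noted: active = visual image review flags a hit and inhibition of aggregation exceeds 20%; inconclusive = visual hit but inhibition at or below 20%; inactive = no hit on visual image review.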

Experiments:
[1] = inhibitors of TNFa-induced NFkB p65 translocation, primary screen, imaging, HUVEC, MLSMR starter and 10KST1 sets (AID 438;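 active = inhibition above 20% together with a positive visual image hit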;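 note: compound added about 3h40 before a 20 min TNFalpha stimulation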;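 for inhibition: signal is the nuclear over cytoplasmic p65 intensity ratio per well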); conditions: HUVEC TNFa-induced p65 nuclear translocation; cell count: measured here: nuclei count (cytotoxicity indicator), at 2.08 µM; inhibition: at 2 µM, stronger effect = higher value, 0% TNFa-plus-vehicle, 100% no-TNFa wells
[2] = reduction of polyQ htt aggregates in cells – imaging, exon1htt(103Q)mCFP cells, high-content imaging, primary screen (AID 483); conditions: exon1htt(103Q)mCFP cell line, aggregate imaging, at 2 µM; inhibition of aggregation: stronger effect = higher value; nuclei count: measured here: cell count, toxicity;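 note: compound exposure lasted 3 days before fixation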;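 for nuclei count: percent of the per-plate median nuclei count of sample wells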
[3] = endothelial E-selectin expression blockers – imaging, HUVEC, immunofluorescence, MLSMR starter and 10KST1 sets, primary screen (AID 487;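 active = visually confirmed hit in the image check and inhibition above 20%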;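 for inhibition: signal is fraction of cell area covered by stained E-selectin grains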;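 for nuclei count: 100% = median nuclei count of all wells on the same plate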); conditions: HUVEC TNFalpha-induced E-selectin immunofluorescence imaging, at 2 µM; inhibition: stronger effect = higher value; nuclei count: measured here: cell number, toxicity
[4] = molecular target: Voltage-gated potassium channel subunit beta-2 (Rattus norvegicus) (UniProt P62483); assay: inhibitors of rat Kvbeta2 reductase activity – biochemical, NADPH fluorescence, primary screen (AID 622;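 active = fluorescence slope higher than the sample average by over 3 SD, cut at about -0.22 in these data, passing the limit was not always enough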;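 note: slope of raw intensity against log time taken from 70 to 1610 s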); conditions: recombinant KvBeta, 4-cyanobenzaldehyde reduction, at 10 µM, stronger effect = higher value
Sequence of Voltage-gated potassium channel subunit beta-2 (Rattus norvegicus) (P62483 whole entry, looked up): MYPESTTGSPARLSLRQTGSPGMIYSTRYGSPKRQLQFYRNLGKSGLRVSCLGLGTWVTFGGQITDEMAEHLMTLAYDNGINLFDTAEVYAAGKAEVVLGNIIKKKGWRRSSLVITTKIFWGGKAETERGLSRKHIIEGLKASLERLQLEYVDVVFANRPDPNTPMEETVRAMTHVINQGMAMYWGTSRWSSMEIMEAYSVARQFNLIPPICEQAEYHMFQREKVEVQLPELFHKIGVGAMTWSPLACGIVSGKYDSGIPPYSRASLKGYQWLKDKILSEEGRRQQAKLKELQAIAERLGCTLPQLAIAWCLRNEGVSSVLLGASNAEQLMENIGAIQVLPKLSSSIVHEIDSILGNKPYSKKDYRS

[5] = molecular target: Voltage-gated potassium channel subunit beta-2 (Rattus norvegicus) (UniProt P62483); assay: enhancers of rat Kvbeta2 NADPH turnover – biochemical, NADPH fluorescence, primary screen (AID 623;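 active = NADPH fluorescence slope more negative than the mean of all samples by about 3 SD, 99.7% confidence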;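 note: fluorescence intensity change per second fitted from 20 to 320 s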); conditions: Recombinant KvBeta, NADPH fluorescence decrease slope, 10 min; at 10 µM; stronger effect = lower value
[6] = molecular target: Alpha-2C adrenergic receptor (Homo sapiens) (UniProt P18825); assay: compounds altering alpha2C-coupled GIRK flux – cell-based, HEK293 alpha2C/GIRK1/2, thallium flux, primary screen (AID 624;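 active = fluorescence slope after compound addition differing from the mean of all screened samples at 99.7% confidence, in either direction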;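 note: slope of fluorescence ratio to pre-addition baseline per second over 15 to 24 s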); conditions: thallium flux BTC fluorescence, at 10 µM, actives lie on both sides
Sequence of Alpha-2C adrenergic receptor (Homo sapiens) (P18825 whole entry, looked up): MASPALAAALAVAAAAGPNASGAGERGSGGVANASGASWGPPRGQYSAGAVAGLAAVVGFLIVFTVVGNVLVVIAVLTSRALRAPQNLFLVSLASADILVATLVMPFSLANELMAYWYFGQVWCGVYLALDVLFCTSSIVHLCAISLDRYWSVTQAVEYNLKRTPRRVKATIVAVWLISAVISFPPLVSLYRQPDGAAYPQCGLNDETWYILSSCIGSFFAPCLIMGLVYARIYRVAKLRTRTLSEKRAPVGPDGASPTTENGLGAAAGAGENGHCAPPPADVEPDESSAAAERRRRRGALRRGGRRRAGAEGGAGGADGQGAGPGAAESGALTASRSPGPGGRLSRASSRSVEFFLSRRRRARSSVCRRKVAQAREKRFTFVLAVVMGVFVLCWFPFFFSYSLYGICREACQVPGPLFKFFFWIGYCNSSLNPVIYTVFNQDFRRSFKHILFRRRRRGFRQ

[7] = blockers of RIG-like receptor reporter activation – cell-based, Sendai virus stimulus, luciferase, 10K MLSCN set, TLR/RLR signaling modifier project, primary screen (AID 602276;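 active = inhibition at or above 50% at 10 µM; inactive = inhibition below 50%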;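 note: firefly luciferase from ISG56 promoter only with Renilla not read in this screen; 0% = Sendai virus plus DMSO and 100% = medium plus DMSO without virus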); conditions: HEK293 RL24 IRF3 luciferase reporter, at 10 µM, stronger effect = higher value
[8] = TLR3 IRF3 reporter activation blockers – cell-based, poly I:C stimulus, luciferase, 10K MLSCN set, primary screen (AID 602277;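 active = inhibition of the reporter signal at or above 50%; inactive = inhibition below 50%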); conditions: HEK293-TLR3 RL24 IRF3 luciferase reporter, at 10 µM, stronger effect = higher value

SMILES	cell count [1]	inhibition [1]	inhibition of aggregation [2]	nuclei count [2] [%]	inhibition [3]	nuclei count [3] [%]	fluorescence slope [4]	NADPH fluorescence slope [5]	slope [6]	inhibition [7]	inhibition [8]
CCOc1ccc(C(=O)CN2CCN(S(=O)(=O)c3ccc(OC)cc3)CC2)cc1	599	-2.9% (inactive)	-3.6% (inactive)	106	-29.2% (inactive)	92.2	-0.391 (inactive)	-4.7e-05 (inactive)	0.00338 (inactive)	-2.61% (inactive)	21.2% (inactive)
CCOC(=O)c1sc2nc(NC(=O)C(C)(C)C)sc2c1C	600	16.7% (inactive)	-3.3% (inactive)	112	-25.6% (inactive)	104	-0.496 (inactive)	-2.5e-05 (inactive)	0.00604 (inactive)	-20.5% (inactive)	-150% (inactive)
Cn1c(C(=O)NCCN2CCN(c3ccccc3F)CC2)cc2c(=O)n(C)c3ccccc3c21	1100	11% (inactive)	12.6% (inactive)	119	-30.2% (inactive)	112	-0.571 (inactive)	-2.1e-05 (inactive)	0.00598 (inactive)	4.48% (inactive)	16% (inactive)
Cc1ccc(C2Nc3ccccc3-c3nc4ccccc4n32)o1 (stereo unspecified)	741	6.8% (inactive)	3.8% (inactive)	88.4	-26.5% (inactive)	80.6	-0.475 (inactive)	-2.2e-05 (inactive)	0.00364 (inactive)	-46.2% (inactive)	-110% (inactive)
CCC(C)(C(=O)NC1CCCCC1)N(CC1CCCO1)C(=O)c1ccccn1 (stereo unspecified)	345	3% (inactive)	6.3% (inactive)	90.8	-5.3% (inactive)	104	-0.418 (inactive)	-8.5e-05 (inactive)	0.0062 (inactive)	15.2% (inactive)	26.8% (inactive)
CCOc1ccc(-c2cc(CCCC(=O)N3CCN(c4ccc(OC)cc4)CC3)no2)cc1	513	0.7% (inactive)	23.7% (inactive)	61	-0.1% (inactive)	86	-0.614 (inactive)	2.2e-05 (inactive)	0.00539 (inactive)	11% (inactive)	24.1% (inactive)
